For 40 compounds, outcome and AC50 results are on record in PubChem BioAssay (EPA / NIEHS).

Results filed as inconclusive are left out. The source made the active and inactive calls. The calls were made as follows: active = hit-call score of the fitted dose curve at least 0.9, where 1 is the maximum; inconclusive = response in the unintended direction; inactive = score below 0.9.

This experiment can be described thus: Tanguay_ZF_120hpf_AXIS_legacy: (Legacy) Oregon State University Tanguay Lab 120 Hour Post-fertilization zebrafish Assay for Body Axis Malformation (AID 2283635).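 As to AC50: potency for an increased fraction of larvae scored with body axis malformation.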 The protocol: Tanguay_ZF_120hpf_legacy is a whole embryo, multiplexed endpoint assay using zebrafish larvae exposed for 120 hours post fertilization on a 96-well plate.Tanguay_ZF_120hpf_AXIS_legacy is one of one assay component(s) measured or calculated from the Tanguay_ZF_120hpf_legacy assay. It is designed to make measurements of zebrafish development as detected with brightfield microscopy of developing zebrafish embryos.Data from the assay component Tanguay_ZF_120hpf_AXIS_legacy was analyzed into 1 assay endpoints. This assay endpoint, Tanguay_ZF_120hpf_AXIS_legacy, was analyzed in the positive analysis fitting direction relative to DMSO as the negative control and baseline of activity. Using a type of morphology reporter, gain-of-signal activity can be used to understand changes in developmentals as they relate to the whole embryo. To generalize the intended target to other relatable targets, this assay endpoint is annotated to the zebrafish development intended target family, where the subfamily is body axis morphogenesis.
Zebrafish husbandry: Tropical 5D wild-type adult zebrafish were housed in at an approximate density of 1000 per 100 gallon tank at the Sinnhuber Aquatic Research Laboratory, Oregon State University, Corvallis, OR. Each tank was kept at standard laboratory conditions of 28C on a 14-h light/10-h dark photoperiod in fish water consisting of reverse osmosis water supplemented with a commercially available salt (Instant Ocean). Spawning funnels were placed into the tanks the night prior, and embryos were collected and staged. To increase bioavailability, the chorion was enzymatically removed using pronase (63.6mg/ml, >/= 3.5U/mg, Sigma-Aldrich: P5147) at 4 hours post fertilization (hpf) using a custom automated dechorionator.Chemical exposures: Six hpf dechorionated embryos were placed 1 embryo per well in a 96-well plate prefilled with 90 ul of EM using automated embryo placement systems (AEPS). Ten microliters of each row of dilution plate 2 was added to 2 exposure plates. The final DMSO concentration used was 0.64% (vol/vol). Thirty-two embryos were also exposed to 5uM trimethyltin chloride (positive control). Plates were sealed to prevent evaporation and foil covered to reduce light exposure and kept in a 28C incubator. Embryos were statically exposed until 120 hpf. At 24 hpf, embryos were assessed for photomotor response using a custom photomotor response analysis tool (PRAT) and for developmental toxicity endpoints (MO24: mortality at 24 hpf, DP: developmental progression, SM: spontaneous movement, and NC: notochord distortion). At 120 hpf, locomotor activity was measured using Viewpoint Zebralab and assessed for 18 endpoints. Zebrafish acquisition and analysis program (ZAAP), a custom program designed to inventory, acquire, and manage zebrafish data, was used to collect developmental endpoints as either present or absent (i.e., binary responses were recorded). If mortality occurred for an embryo (at either 24 or 120 hpf), the non-mortality endpoints were not measured.
With `O=C(N[C@H]1CN2CCC1CC2)c1cc2ccoc2cn1`, the result was inactive.

Regarding `Cc1ccccc1CO[C@@H]1C[C@@]2(C(C)C)CC[C@]1(C)O2`, the call was inactive.

`Nc1ccc(-c2ccc(N)cc2)cc1`: the call was inactive.

For `CCC(=O)O[C@H]1CC[C@H]2[C@@H]3CCC4=CC(=O)CC[C@]4(C)[C@H]3CC[C@]12C`, the compound was called inactive.

For the compound `CCC(C)(CC)c1cc(NC(=O)c2c(OC)cccc2OC)on1`, the outcome was inactive.

For `CCSC(=O)N(CC)C1CCCCC1`, the outcome was inactive.

On to `ClC1=C(Cl)[C@]2(Cl)[C@@H]3[C@@H](Cl)[C@H]4O[C@H]4[C@@H]3C1(Cl)C2(Cl)Cl`, for which the outcome was inactive.

As to `CCOCCOC(C)=O`, the compound was called inactive.

As to `Oc1ccc(Cl)cc1Cl`, the compound was classed as inactive.

For `CCCCCCCCOC(=O)c1ccccc1C(=O)OCCCCCCCC`, the outcome was inactive.

Regarding `ClC1=C(Cl)[C@]2(Cl)[C@@H]3[C@H]4C[C@H]([C@@H]5O[C@H]45)[C@@H]3[C@@]1(Cl)C2(Cl)Cl`, the AC50 was 45.4 µM (active).

Take `ClC(Cl)=C(c1ccc(Cl)cc1)c1ccc(Cl)cc1`: the compound was classed as inactive.

For `Cc1ccccc1[N+](=O)[O-]`, the compound was called inactive.

For the compound `CC(C)(O)C(=O)Nc1ccc([N+](=O)[O-])c(C(F)(F)F)c1`, the half-maximal activity concentration (AC50) was 6.35 µM (active).

For `N#Cc1ccc(N(CC(N)=O)CC(F)(F)F)cc1C(F)(F)F`, the call was inactive.

Regarding `CCNc1nc(NC(C)C)nc(SC)n1`, the outcome was inactive.

For `COc1ccc(O)c(C(C)(C)C)c1`, the compound was classed as inactive.

Turning to `O=C(NC(=O)c1c(F)cccc1F)Nc1cc(Cl)c(OC(F)(F)C(F)F)c(Cl)c1`, the compound was classed as inactive.

In the case of `CCC(C)(c1ccc(O)cc1)c1ccc(O)cc1`, the AC50 was 46.9 µM (active).

On to `C=CC(=O)NCNC(=O)C=C`, for which the compound was called inactive.

In the case of `O=S(=O)(O)C(F)(F)C(F)(F)C(F)(F)C(F)(F)C(F)(F)C(F)(F)F`, the result was inactive.

Turning to `CN(C)CCO`, the compound was called inactive.

In the case of `CCCN(CCC)N=O`, the compound was classed as inactive.

`C=CC(N)=O`: the outcome was inactive.

Consider `CCC(C)c1cc([N+](=O)[O-])cc([N+](=O)[O-])c1O` (stereo not given), for which the outcome was inactive.

For `CC(C)C(=O)OCC(C)(C)C(OC(=O)C(C)C)C(C)C` (stereo not given), the compound was called inactive.

For the compound `Cc1cc(O)ccc1Cl`, the call was inactive.

For the compound `O=C(NC(=O)c1cc(F)c(F)cc1Cl)Nc1cc(F)ccc1N1CCC(C(=O)O)CC1`, the compound was called inactive.

Consider `Clc1ccc(Cl)cc1`, for which the outcome was inactive.

With `Cc1ccc(O)c(C)c1`, the outcome was inactive.

`Cc1cccc([N+](=O)[O-])c1`: the outcome was inactive.

`CCCCCCCCCC[N+](C)(C)CCCCCCCCCC`: the call was inactive.

For the compound `O=NN(c1ccccc1)c1ccccc1`, the result was inactive.

With `Oc1ccc(C(c2ccc(O)cc2)(C(F)(F)F)C(F)(F)F)cc1`, the AC50 is 58.3 µM (active).

Consider `O=C(O)C(F)(F)C(F)(F)C(F)(F)C(F)(F)C(F)(F)C(F)(F)C(F)(F)C(F)(F)F`, for which the compound was classed as inactive.

As for `Cc1cc(-c2ccc(N)c(C)c2)ccc1N`, the call was inactive.

Turning to `C[C@]12CCC(=O)C=C1CC[C@@H]1[C@@H]2CC[C@]2(C)C(=O)CC[C@@H]12`, the AC50 was 40.2 µM (active).

Regarding `CCOC(=O)C(O)(c1ccc(Cl)cc1)c1ccc(Cl)cc1`, the outcome was inactive.

Regarding `Oc1c(Cl)c(Cl)c(Cl)c(Cl)c1Cl`, the result was inactive.

On to `CC(c1ccc(O)cc1)(c1ccc(O)cc1)c1ccc(O)cc1`, for which the compound was called inactive.
